# Assay outcomes from PubChem BioAssay.
# Only some compounds are listed: those with a hit (about 3.4% of all), similar ones and a draw of the others.
# TEAD-YAP inh – TEAD-YAP interaction inhibition. inhibition, % at 9.12 µM. 1.4% of 640,000 active. AID 1259422. HEK-TIYL cells, TEAD-Gal4/YAP UAS-luciferase luminescence; in the data active means inhibition above about 32%;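 further: 0% = median of test compound wells and 100% = reference inhibitor wells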
# MITF primary – inhibitors of human MITF; 0.91% of 650,000 active; AID 1259374; inhibition, % at 2.6 µM; AlphaScreen MITF homodimerization, bead proximity signal; O75030; in the data active means inhibition above about 50%;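 further: 0% = vehicle wells with protein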
# Target sequence (O75030 whole entry, looked up): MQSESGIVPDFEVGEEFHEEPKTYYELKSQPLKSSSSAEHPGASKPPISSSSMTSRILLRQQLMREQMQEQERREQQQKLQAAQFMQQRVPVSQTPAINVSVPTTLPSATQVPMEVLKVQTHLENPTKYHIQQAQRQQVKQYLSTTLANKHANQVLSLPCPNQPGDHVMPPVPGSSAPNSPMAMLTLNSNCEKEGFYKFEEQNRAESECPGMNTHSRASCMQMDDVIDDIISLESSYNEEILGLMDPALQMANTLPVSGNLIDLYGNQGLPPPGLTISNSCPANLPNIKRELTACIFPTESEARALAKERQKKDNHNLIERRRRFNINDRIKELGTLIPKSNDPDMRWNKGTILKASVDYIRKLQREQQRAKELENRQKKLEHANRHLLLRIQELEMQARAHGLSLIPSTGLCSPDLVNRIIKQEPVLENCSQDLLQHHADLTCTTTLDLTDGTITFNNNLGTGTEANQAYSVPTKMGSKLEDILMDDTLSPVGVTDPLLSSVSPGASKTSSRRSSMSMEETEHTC
# FBW7 activator – activators of human E3 ligase FBW7; 0.13% of 650,000 active; Q969H0; normalized activity (activation), % at 26.1 µM; AID 1259310; AlphaScreen FBW7–phospho-cyclin E peptide binding, activator screen; in the data active means normalized activity above about 1.9%;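 further: purified mutant Fbw7 with reduced substrate affinity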
# GPR151 activ – human GPR151 activation. Q8TDV0. PathHunter beta-arrestin GPR151 cells, luminescence. activation, % at 11.2 µM. 1% of 650,000 active; in the data active means activation above about 4.9%;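 further: 0% = median of compound wells and 100% = cells with positive control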
# * = called active by the depositor; / = no result given.
SMILES,TEAD-YAP inh,MITF primary,FBW7 activator,GPR151 activ
Oc1cccc(-c2cnn3c(NCC4CC4)ccnc23)c1,98*,-7,0,-1
O=C(CNc1cccc2ccccc12)N/N=C/c1cc(Br)ccc1O,34*,9,0,0
CN(Cc1ccccc1)S(=O)(=O)c1ccc(NC(=O)/C=C/c2ccc(F)cc2)cc1,3,-6,0,-1
Cc1cc(C)c2nc(SCC(=O)Nc3sccc3C(N)=O)cc(C)c2c1,45*,-4,0,1
CCOC(=O)c1c(C2COc3ccccc3O2)csc1NC(=O)c1ccc(OC)c(OC)c1 (stereo not drawn),7,-13,0,0
COCC(=O)c1c(O)c2ccccc2[nH]c1=O,8,-4,0,2
Fc1cc(-c2ccnc(Nc3ccc(-n4cnc(C(F)(F)F)n4)cc3)n2)cc(N2CCNCC2)c1,39*,9,1,1
CC(=O)NC1=NC(=O)/C(=C/c2cc(C)n(-c3cccc(C(=O)O)c3)c2C)S1,18,75*,-1,1
N#Cc1cc(-c2nc(Nc3ccc(N4CCOCC4)cc3)ncc2F)cc(N2CCOCC2)c1,4,-2,0,-1
CC(C)Oc1ccccc1/C=C(\C#N)S(=O)(=O)c1ccccc1,4,-6,0,-1
CC(=O)NC(c1ccc2ccccc2c1)c1ccc2cccnc2c1O (stereo not drawn),80*,36,-2,0
Cc1ccc(OCCn2cc(C(=S)N3CCCC3)c3ccccc32)cc1C,52*,14,0,0
COc1ccc2ccc(OC)c(/C=C3/C(=O)Nc4ccccc43)c2c1,53*,-3,0,0
COc1cccc(/C=N/NC(=O)c2cccc(Cn3nc(C)cc3C)c2)c1O,7,57*,0,-1
Oc1c(C(c2ccc(F)cc2)N2CCOCC2)ccc2cccnc12 (stereo not drawn),76*,27,-2,1
COc1ccccc1NC(=S)c1ccccn1,-38,18,0,1
O/N=C/c1ccc[n+](C/C=C/c2ccccc2)c1,3,16,0,-1
CCN(CC)S(=O)(=O)c1ccc(N/N=C/c2ccc(O)cc2O)nc1,59*,41,0,0
C=CCn1c(C2COc3ccccc3O2)nc2ncc(-c3ccncc3)cc21 (stereo not drawn),1,12,0,1
CC1CC(=O)N(c2ccc(N3CCCCCC3)c([N+](=O)[O-])c2)C1=O (stereo not drawn),-6,-1,0,-1
c1ccc(CN2CCC(N3CCN(C4CC5CCC4C5)CC3)CC2)cc1 (stereo not drawn),5,35,0,2
Cc1noc(-c2ccc(NC(=O)c3cccnc3)cc2)n1,43*,13,0,-10
Oc1cccc2ccc(/C=C/c3ccccc3)nc12,32*,2,0,-7
COc1cccc(/C=N/NC(=O)CCN2CCN(C)CC2)c1,2,43,1,0
CC(CNC(=O)Cc1ccc([N+](=O)[O-])cc1)CN(C)C (stereo not drawn),-2,8,0,-1
SMILES,TEAD-YAP inh,MITF primary,FBW7 activator,GPR151 activ
CC1CCCC(C)N1CCNc1nc2ccccc2c2nc(-c3cccnc3)nn12 (stereo not drawn),81*,3,0,0
CC1(C)CC(=O)C2=C(C1)NC(=S)NC2c1ccccc1 (stereo not drawn),55*,1,0,-2
CCOc1cccc(/C=N/NC(=S)Nc2ccccc2[N+](=O)[O-])c1O,71*,12,0,3
CCCCC(CC)CN1CC(O)=C(c2nc3ccccc3[nH]2)C1=N (stereo not drawn),-2,1,0,-2
CC(=O)Oc1cccc(C(=O)Nc2ccccc2C(N)=O)c1,4,-17,0,-2
COc1ccc(OCC(=O)OCCN2C(=O)c3ccccc3C2=O)cc1,-6,-11,0,0
CCOC(=O)C1=C(C)NC2=C(C(=O)CC(C)(C)C2)C1c1cccc(OC)c1OC (stereo not drawn),16,11,0,0
Cc1cc2ncn(S(=O)(=O)c3ccc(S(N)(=O)=O)cc3)c2cc1C,-2,19,0,-1
CCc1c(C(=O)N/N=C/c2ccc(N(CC)CC)cc2O)nnn1-c1nonc1N,41*,9,0,-1
O=C(/C=C/c1cccs1)Nc1cc([N+](=O)[O-])ccc1Cl,-1,15,0,1
Cc1cccc(Nc2nc3nonc3nc2N/N=C\c2cccs2)c1C,79*,6,-2,3
O=C(Nc1cccc2cccnc12)c1ccccc1[N+](=O)[O-],-5,5,0,0
CCNC(=O)/C(C#N)=C/c1c(Oc2cc(C)ccc2C(C)C)nc2ccccn2c1=O,46*,6,0,-6
CCOc1ccc(NC(=O)c2c(NC(=O)CC)sc3c2CCC(C(C)(C)C)C3)cc1 (stereo not drawn),6,12,0,0
CC(C)OC(=O)c1c(-c2ccc(Br)cc2)csc1NC(=O)C1C2CCC(C2)C1C(=O)O (stereo not drawn),-4,-4,0,-2
COc1cccc(OCCn2cncn2)c1,4,11,1,-1
COC(=O)CCCC[C@H]1SC[C@H]2NC(=O)N[C@H]21,3,0,0,-1
N#Cc1cccc(-c2ccnc(Nc3ccc(S(N)(=O)=O)cc3)n2)c1,-4,1,0,1
COCCN(CCOC)S(=O)(=O)c1ccc(C(=O)Nc2nc(-c3ccc(OC)cc3)cs2)cc1,1,-7,0,-1
CC1Cc2nc(SCC(=O)c3ccccc3)n(-c3ccc(F)cc3)c(=O)c2S1 (stereo not drawn),-2,13,0,-1
C=CCN=C1NN=C(c2cc(C)n(CCOC)c2C)CS1,95*,5,0,-7
Cc1cc(/C=N\Nc2ccc([N+](=O)[O-])cn2)c(C)n1-c1ccccc1F,-57,-11,0,0
CCn1c(Sc2ccc([N+](=O)[O-])cc2C=O)nnc1-c1ccco1,51*,-5,0,0
COC(=O)C(C)N1C(=O)S/C(=C/c2cc(C)n(-c3ccccn3)c2C)C1=O (stereo not drawn),43*,-9,0,-1
Nc1ccc(Oc2cccc(Oc3ccc(N)cc3)c2)cc1,52*,6,0,0
SMILES,TEAD-YAP inh,MITF primary,FBW7 activator,GPR151 activ
O=C(OCc1csc(Nc2ccccc2)n1)C1CC2C=CC1C2 (stereo not drawn),38*,-6,0,-4
COc1ccc(C(=O)Nc2cc([N+](=O)[O-])ccc2OC)c(OC)c1,-3,1,0,-2
Cc1ncn(-c2ccc(Nc3ncc(Cl)c(-c4cnn(C)c4)n3)cc2)n1,72*,-16,0,-1
CCOc1ccc(/C=N/Nc2ncc(Br)cn2)c(O)c1,-48,42,-1,-1
O=C(c1ccc(S(=O)(=O)c2ccc(Br)cc2)c([N+](=O)[O-])c1)N1CCCC1,32*,15,1,0
Nc1ccc2nc(SCc3ccc(Br)cc3)sc2c1,-18,8,0,-1
COc1ccc(-c2nc(Nc3ccc(N4CCOCC4)cc3)c3[nH]cnc3n2)cc1,64*,-5,0,0
